The values below come from PubChem BioAssay AID588342 (National Center for Advancing Translational Sciences (NCATS), 2011).

SMILES strings stand for the structures. Hit rate of the full screen: of about 360,000 compounds, about 25,000 (6.9%) were called active. Another 9% or so got no clear call; they are omitted. This excerpt belongs to a sample that is enriched for actives. A number with no mark means an inactive call. Calls come from the whole dose curve; as a rule, active = well fitted inhibition curve with a large enough effect; inconclusive = small, poorly fitted or top-dose-only effect; inactive = flat fitted curve, though single readings scatter.

Luciferin 4-monooxygenase (Photinus pyralis), sequence (P08659 whole entry, looked up): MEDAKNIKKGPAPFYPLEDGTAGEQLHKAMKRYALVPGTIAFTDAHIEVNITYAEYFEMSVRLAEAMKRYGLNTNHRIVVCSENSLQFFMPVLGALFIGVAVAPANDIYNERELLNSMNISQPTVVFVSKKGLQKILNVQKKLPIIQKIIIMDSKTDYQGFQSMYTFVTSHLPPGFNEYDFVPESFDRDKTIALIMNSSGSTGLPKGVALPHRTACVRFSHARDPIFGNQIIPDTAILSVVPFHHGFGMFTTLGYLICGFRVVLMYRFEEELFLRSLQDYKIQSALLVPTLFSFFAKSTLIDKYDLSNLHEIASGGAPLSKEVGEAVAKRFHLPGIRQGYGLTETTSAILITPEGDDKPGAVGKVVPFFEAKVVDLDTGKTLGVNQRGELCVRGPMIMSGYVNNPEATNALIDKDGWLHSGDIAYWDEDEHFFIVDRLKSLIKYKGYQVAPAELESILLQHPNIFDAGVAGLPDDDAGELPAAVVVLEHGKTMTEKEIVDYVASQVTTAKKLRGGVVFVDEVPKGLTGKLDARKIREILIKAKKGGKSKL

This test concerns the target Luciferin 4-monooxygenase (Photinus pyralis) (UniProt P08659). The experiment in a line: qHTS profiling assay for firefly luciferase inhibitor/activator using purifed enzyme and Km concentrations of substrates (counterscreen for miR-21 project).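 For activity change, negative = inhibition: plate controls were vehicle for no effect and reference inhibitor for full effect.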 Note: nearly all actives have a fitted effect of over 55% in size. As to conditions: purified FLuc, luminescence inhibition; series mostly up to 57.5 µM; activity change, negative = inhibition: at the top concentration. The text has this:
MLPCN Grant: 1 R21 NS059478-01 (miR-21 grant) Assay Provider: NCGC NCGC Assay Overview: Firefly (Photinus pyralis) luciferase is one of the most commonly used transcriptional reporters for a number of reasons. It is considered one of the more dynamically responsive reporters -that is, responsive to changes in reporter transcription - as it requires no post-translational modifications and is enzymatically active directly after protein synthesis (Wood, 1998). Additionally, the half-life of the luciferase protein is short relative to other reporter-gene products (Wood, 1995). Whereas reporters with long half-lives potentially allow for increased signal due to accumulation of reporter-gene product, once accumulated in the cell, dynamic changes in reporter-gene expression may be difficult to detect(Fan and Wood, 2007; Almond et al., 2004). It has been shown that wild-type P. pyralis luciferase has a half-life of approximately […] hours in mammalian cells (Thompson et al., 1991). Firefly luciferase reporter-gene assays are also generally considered one of the most sensitive assay types (Wood, 1995; Wood, 1998). Although light produced in a bioluminescence reaction is of lower intensity than that produced during fluorescence emission, this is offset by little to no background light inherent to luminescent assays. Thus the luciferase reporter can be expressed at much lower levels than fluorescent proteins while still providing robust signal. # However, it was initially observed, in 1991, by Thompson et al., that compounds that resemble the substrates of firefly luciferase (FLuc) can act as competitive inhibitors of the enzyme, and that these compounds, upon interaction with luciferase in the cell, can actually stabilize the protein and increase its half-life. Accumulated intracellular FLuc protein can be measured as an increase in luminescence signal, upon addition of detection reagents (which contain high concentrations of FLuc substrates) commonly used in high-throughput screening. In cell-based reporter gene assays that use FLuc as the reporter gene to quantitate the potential influence of a given compound against the target biology, this apparent increase in luminescence can mistakenly be interpreted as identification of a compound that is active against the target of interest. This is the case for the miR-21 FLuc reporter gene assay used to identify inhibitors of the miR-21 pathway (PubChem AID 2289) - compounds of interest will inhibit miR-21 biogenesis/expression or activity, and are identified by causing an increase in luminescence, due to increased FLuc translation. However, FLuc inhibitory compounds that stabilize the FLuc protein will give an identical read-out, making it difficult to distinguish compounds that are active against the target from those active against FLuc. Previous profiling work to determine the prevalence of compounds that affect FLuc enzymatic activity (PubChem AID 411) identified that ~3% of the MLSMR library (then at ~72K) inhibited FLuc. […] Since the MLSMR had grown to ~350K compounds, and since it was expected that a significant percentage of compounds found active in the miR-21 FLuc assay would be FLuc inhibitors, the library was screened for activity against FLuc using a biochemical assay of purified FLuc and KM concentrations of FLuc substrates (D-luciferin and ATP).
NCGC Assay Protocol Summary: Reagents: 50mM Tris acetate, pH 7.5; 10mM Mg acetate; 10uM D-luciferin (Sigma #L9504); 10uM ATP; 0.01% Tween-20; 0.05% BSA; 10nM P. pyralis luciferase (Sigma #L9506) Control compounds used were two known firefly luciferase inhibitors (compounds (2) and (5) in Auld et al., 2010), and DMSO. […]
As for `COc1ccc(-c2cn3c(n2)sc2cc(C(=O)Nc4ccc(F)cc4)ccc23)cc1`, the “activity change, negative = inhibition” value was -11.2%. `Cc1cccc(C(=O)NNC(=O)CSc2nnc(C(C)C)n2C)c1`: the “activity change, negative = inhibition” value is 0.258%. In the case of `O=C(c1cccc([N+](=O)[O-])c1)N1CCN(Cc2ccccc2)CC1`, the “activity change, negative = inhibition” value was -2.8%.

For the molecule `O=C(C(=O)N1CCc2ccccc2C1)N1CCc2ccccc2C1`, the “activity change, negative = inhibition” value was 0.647%. Turning to `CN(C)c1cc(N)c2ccccc2n1` (tested in a mixture with another compound), the “activity change, negative = inhibition” value was -2.37%.

Regarding `COc1ccc(N2CCN(C(=O)C3CCCN(C(=O)c4cc5sccc5n4C)C3)CC2)cc1` (stereo not given), the “activity change, negative = inhibition” value was -10.7%. Take `Cc1cccc(C(=O)N2CCC(c3nc4ccccc4s3)CC2)c1`: the “activity change, negative = inhibition” value was -2.17%. For the molecule `CC(O)c1nc2ccccc2n1Cc1ccc([N+](=O)[O-])cc1` (stereo not given), the “activity change, negative = inhibition” value was -2.35%. On the same count and under the same terms, as for `Cc1ccc2nc(COc3ccc(NC(=O)COc4ccccc4F)cc3)cc(=O)n2c1`, the figure is -1.49%; as for `Cc1cccc(C2c3[nH]c4ccccc4c3CCN2C(=O)c2cc(-c3cccn3C)n[nH]2)n1` (stereo not given), 2.66%; as for `CN1CCN(CCNC(=O)Nc2ccccc2[N+](=O)[O-])CC1`, -1.04%. Take `O=C(CSc1nnc(Nc2ccccc2)s1)Nc1cccnc1Cl`: the Potency is 16.9 µM (active).

For the molecule `CCCc1ccc(OCc2ccc(C(=O)N/N=C/c3cccc([N+](=O)[O-])c3)o2)c(OC)c1`, the “activity change, negative = inhibition” value was 0.233%. In the case of `CC(C)(C)c1ccc(/C=C/C(=O)Nc2ncccn2)cc1`, the Potency was 4.78 µM (active).

Turning to `C/C(N)=C(/C#N)C(=O)COC(=O)c1cc(-c2cccc(Br)c2)nc2ccccc12`, the “activity change, negative = inhibition” value was -18.4%. Same read-out and setting: as for `CSc1nc(Nc2ccc(F)cc2)cc(-c2ccccc2)n1`, the figure is -13%; as for `O=C(Nc1ccc(Oc2ccccc2)cc1)C1CCN(S(=O)(=O)c2ccc(Cl)cc2)CC1`, 0.879%; as for `COc1cccc(C(=O)Nc2ccc(-c3cc(C(F)(F)F)nn3-c3ccccc3)cc2)c1`, 3.97%. Same read-out and setting: as for `COc1ccc2cc(C(=O)C3CCCN(C(=O)c4sc(C)nc4C)C3)ccc2c1` (stereo not given), the figure is -3.22%.

Consider `N/C(=N\OC(=O)c1ccc2c(c1)OCO2)c1ccc(Br)cc1`, for which the Potency is 1.69 µM (active).

On to `COc1ccc(-c2noc(CCCC(=O)NC3CCCC3)n2)cc1OC`, for which the “activity change, negative = inhibition” value is 1.08%. Take `Cc1ccc(C(=O)Cn2cccn2)cc1`: the “activity change, negative = inhibition” value was 2.73%. On to `Cc1cccc(NC(=O)Nc2ccc3c(c2)OCO3)n1`, for which the Potency was 2.69 µM (active). As for `Cc1[nH]n(-c2ccccc2)c(=O)c1/C=N/NC(=O)c1ccoc1C`, the Potency is 21.3 µM (active). Turning to `CCOC(=O)c1cccc(NS(=O)(=O)c2cn(C)c(C)n2)c1`, the “activity change, negative = inhibition” value was -2.62%. As to `COc1cccc2cc(C(=O)N(C)C)c(=O)oc12`, the “activity change, negative = inhibition” value is 4.57%. Still for that read-out and setting: then `COc1ccc(CNC(=O)c2cc3cccc(OC)c3oc2=O)cc1`, with 1.19%. For `Cc1noc(C)c1/C=N/Nc1ccc2ccccc2n1`, the Potency is 1.69 µM (active). In the case of `Cc1cc(=O)oc2cc(NC(=O)C(C)Oc3ccccc3)ccc12` (stereo not given), the “activity change, negative = inhibition” value is -4.58%. On the same count and under the same terms, then `CCC(=O)N1CCc2cc(CNS(=O)(=O)c3ccc(Br)s3)ccc21`, with -16.4%. `COc1ccc(-n2nnc(-c3nsc(NC(=O)c4ccc(C)c(C)c4)n3)c2C)cc1Cl`: the “activity change, negative = inhibition” value is 1.79%. For the molecule `COc1cccc2cc(C(=O)N3CCN(C(=O)c4ccccc4)CC3)c(=O)oc12`, the “activity change, negative = inhibition” value was 1.94%. For `COc1ccc(/C=C/c2nc(C#N)c(NCc3ccc(F)cc3)o2)cc1OC`, the “activity change, negative = inhibition” value was -8.93%. Consider `CC1CCCC(C)N1C(=O)CSc1nnnn1C1CCCC1` (stereo not given), for which the “activity change, negative = inhibition” value is -15.9%. `CC1(c2ccc(Cl)cc2Cl)NC(=O)N(CC(=O)Nc2cccnc2Cl)C1=O` (stereo not given): the “activity change, negative = inhibition” value is -1.92%. For `COc1cccc(/C=C/C(=O)OCC(=O)N2CCN(c3ccccc3)CC2)c1`, the “activity change, negative = inhibition” value is -1.28%. As to `COc1ccc(CC(=O)Nc2nc(-c3ccc(F)c(F)c3)cs2)cc1OC`, the “activity change, negative = inhibition” value was 5.15%.

Consider `O=C(NCCc1ccccc1)c1ccc2c(c1)N(Cc1ccccc1)C(=O)c1ccccc1S2(=O)=O`, for which the “activity change, negative = inhibition” value was -0.938%. On to `CCc1ccccc1NC(=O)Cn1c(=O)n(CC2CCC(C(=O)NCCc3ccccc3)CC2)c(=O)c2ccccc21` (stereo not given), for which the “activity change, negative = inhibition” value was -6.38%. For `Cc1ccc(C)c(N2CCN(C(=O)Cc3c(C(=O)O)c(C)cn3C)CC2)c1`, the “activity change, negative = inhibition” value was -18.7%. Take `Cc1ccc2nc(-c3ccncc3)cc(C(=O)Nc3ccc(OC(F)F)cc3)c2c1`: the “activity change, negative = inhibition” value was -7.69%. On the same count and under the same terms, as for `COc1ccc(C(=O)NC2CCN(C(=O)Nc3ccc(F)cc3)CC2)cc1`, the figure is -8.45%. For `NC(=O)CSc1c[nH]c2ccccc12`, the “activity change, negative = inhibition” value was -10.3%. Regarding `O=C(Nc1ccccc1Cl)Nc1cccc2cccnc12`, the Potency was 12 µM (active). Consider `CC(C)CNC(=O)C(=O)Nc1ccc(N(C)C)cc1`, for which the Potency is 10.7 µM (active). For `CN(C)CCCN(C(=O)c1ccc(S(=O)(=O)N2CCCc3ccccc32)cc1)c1nc2ccc(F)cc2s1`, the “activity change, negative = inhibition” value was 1.08%. Still for that read-out and setting: as for `CCOc1ccc(-n2nc3ccc(NC(=O)c4ccc(OC)c(Cl)c4)cc3n2)cc1`, the figure is -2.98%.

As to `Cc1ccc(-c2csc(NC(=O)C3=COCCO3)n2)cc1C`, the Potency is 6.75 µM (active). Consider `CCCc1nnc(NC(=O)CCC(=O)NC2CC2)s1`, for which the “activity change, negative = inhibition” value is 0.134%. As for `CC(C)CCN(C(=O)Nc1ccc(Cl)c(Cl)c1)C(C)c1cccs1` (stereo not given), the “activity change, negative = inhibition” value is 2.6%.
